Compound activity: PubChem, several laboratories
Hits are enriched below; roughly 1.5% of the tested compounds scored in any of these assays.
hDAT+cocaine: human DAT dopamine uptake with cocaine, either direction; LLC-PK1 hDAT cells, [14C]-dopamine uptake with cocaine IC80; actives deviate in either direction; actives 1.3% (n = 110,000); B-score at 10 µM; Q01959;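 active = Z score or B-score, a plate-position-corrected score, falls beyond the plate's 99.7% confidence bounds, in either direction; inactive = both scores lie inside the 99.7% bounds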;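 also: scored against the spread of the other compound wells on the same plate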
Target sequence (Q01959 whole entry, looked up): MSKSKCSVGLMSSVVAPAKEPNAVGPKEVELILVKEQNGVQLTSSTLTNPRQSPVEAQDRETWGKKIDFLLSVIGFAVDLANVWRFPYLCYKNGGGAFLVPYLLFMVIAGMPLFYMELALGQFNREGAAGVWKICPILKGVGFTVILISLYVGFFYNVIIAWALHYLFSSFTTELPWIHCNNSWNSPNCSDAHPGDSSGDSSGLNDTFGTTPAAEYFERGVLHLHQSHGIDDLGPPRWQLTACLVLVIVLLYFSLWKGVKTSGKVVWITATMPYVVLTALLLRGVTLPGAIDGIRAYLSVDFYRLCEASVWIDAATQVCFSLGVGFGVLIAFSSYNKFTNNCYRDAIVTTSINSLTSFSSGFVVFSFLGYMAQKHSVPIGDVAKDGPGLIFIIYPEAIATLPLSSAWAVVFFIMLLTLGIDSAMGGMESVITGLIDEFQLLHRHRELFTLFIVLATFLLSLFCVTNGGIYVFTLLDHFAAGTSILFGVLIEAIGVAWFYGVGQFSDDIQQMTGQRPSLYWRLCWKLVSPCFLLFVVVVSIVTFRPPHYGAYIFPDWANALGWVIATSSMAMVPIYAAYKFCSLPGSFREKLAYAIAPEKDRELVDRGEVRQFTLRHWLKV
MRP reversal: reverses drug resistance mediated by MRP; H69AR cells + 2 uM doxorubicin, CellTiter-Glo, 72 h; differential viability (reversal), % at 10 µM; actives 0.04% (n = 85,000);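 active = viability drop by adding the cancer drug above about 55%, with treated viability meeting a 40% cutoff, limit read from the data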;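 also: viability without doxorubicin minus viability with 2 µM doxorubicin for each compound; larger differential means the compound sensitizes cells more to doxorubicin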
MRP1 act: activators of MRP-1; H69AR cells + doxorubicin, viability rescue, CellTiter-Glo; viability increase, % at 10 µM; actives 0.61% (n = 140,000);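 active = viability gain under doxorubicin at or above a set limit, the compound median plus 3 SD, cut at about 4.7% in these data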;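 also: MRP-1 overexpressing cells given doxorubicin 25 µM after compound pretreatment; 18-22 h compound pretreatment then 72 h with doxorubicin before readout; 0% = doxorubicin-only wells and 100% = vehicle-treated cells without doxorubicin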
Active calls of the source: *; / = no result shown.

SMILES	hDAT+cocaine	MRP reversal	MRP1 act
COc1ccc(C2C(C#N)=C(N)Oc3n[nH]c(C)c32)cc1Cn1nnc2ccccc21 (centres undefined)	0.47	-25	-2
CN(C(=O)c1cnc(N2CCN(c3ncccn3)CC2)c2ccccc12)c1ccc(Cl)cc1	0.84	-10	-2
O=c1c2c(C(F)(F)F)cc(C(F)(F)F)nc2[nH]n1-c1ccccc1	-2.4	5	0
Cc1ccc(SCc2cc(=O)[nH]c(/N=C(\N)Nc3ccc(C)c(C)c3)n2)cc1	-0.62	/	-3
CCCc1nc2ccccc2c(=O)n1/N=C/c1ccc(O)cc1	-0.75	-8	-3
CCCCCNC(=O)c1ccc2c(=O)n(CCOC)c(=O)[nH]c2c1	0.24	/	-1
CCOC(=O)C[C@H]1c2cc(F)ccc2S(=O)(=O)N1C1CCCCC1	-0.085	/	/
O=C1[C@H]2[C@H](C=CC[C@H]2C(=O)N2CCOCC2)CCN1Cc1ccccc1	-0.62	/	/
COc1ccc2nc(Nc3nc(CSc4nc5ccccc5s4)cc(=O)[nH]3)nc(C)c2c1	-0.99	/	/
CC(C)Cc1nnc(NC(=O)CSc2ncn[nH]2)s1	-0.7	13	5.3*
COCCn1c(=NC(=O)/C=C/c2ccccc2)sc2cc(NC(C)=O)ccc21	/	/	-4
N=c1oc2c3c4c(cc2cc1C(=O)Nc1ccccc1)CCCN4CCC3	-0.05	/	6.4*
CN(C[C@H](Cc1ccccc1)N(C[C@H](c1ccccc1)N(CCc1ccccc1)N=O)N=O)N=O	0.19	/	/
Cc1ccc(N=Nc2c(N)[nH]n3c(=O)cc(-c4ccccc4)nc23)cc1	1.6*	/	6.0*
CCOC(=O)C1CCCN(c2ncnc3c2cnn3-c2cccc(C)c2)C1 (centres undefined)	0.64	/	0
Cc1ccc2c(c1)N(C(=O)CCC(=O)O)CCO2	/	/	-1
O=C(Nc1nnc(C2CCCCC2)s1)c1cccs1	0.95	9	0
N#Cc1nc(COc2ccc(Br)cc2)oc1N1CCCCCC1	-0.34	8	6.5*
O=C(Nc1ccc(OC(=O)c2ccco2)cc1)c1ccco1	-1.2	-2	-2
CCOC(=O)C1=C(C)C(c2ccccc2)NC(=S)N1 (centres undefined)	0.29	/	-4
O=C(O)CCCNC(=O)c1ccccn1	/	/	-1
O=S(=O)(/N=C(\c1ccccc1F)N1CCCCC1)c1ccccc1	/	/	-1
Cc1ccc(C(=O)NNC(=O)c2ccc(SCC3CCCO3)c([N+](=O)[O-])c2)cc1 (centres undefined)	-0.99	4	8.2*
CCN1C(=O)C(CC(=O)Nc2ccc(OC)cc2)N(Cc2ccc3c(c2)OCO3)C1=S (centres undefined)	/	/	-4
Cc1cccc(C)c1OCc1nnc(NC(=O)CSc2ccc(Cl)cc2)s1	/	/	1
SMILES	hDAT+cocaine	MRP reversal	MRP1 act
O=C(Nc1nnc(C2CCCCC2)s1)c1ccco1	-1.7*	-2	1
CC(=O)c1ccc(NC2OC(C)C(O)C(O)C2O)cc1 (centres undefined)	-2.8*	9	-1
COCOc1ccc(/C=C/C(=O)c2c(O)cc(OCOC)cc2OCOC)cc1	0.5	/	/
CCOC(=O)C(NC(C)=O)(N1CCOCC1)C(F)(F)F (centres undefined)	1.8*	/	-1
CCOC(=O)C1=C(C)N(CCCC(=O)O)C(=O)NC1c1cccc(OC)c1 (centres undefined)	0.4	/	/
COc1cc(CCCN2C(=S)NC[C@@H]2Cc2ccccc2)cc(OC)c1OC	3*	/	/
CCCCN1C=C(C(=O)OC)C(c2ccccc2C(F)(F)F)C(C(=O)OC)=C1	3.1*	5	-1
N#Cc1ccc(NC(=O)c2cc3cc4c5c(c3oc2=N)CCCN5CCC4)cc1	/	-6	/
O=S(=O)(CCc1nc2ccccc2[nH]1)c1ccc(Br)cc1	/	/	-5
COc1ccc(C2CC(c3cccc(Cl)c3)n3nc(N)nc3N2)cc1 (centres undefined)	0.016	23	0
COc1cc(CCCN2C(=S)NC[C@@H]2c2ccccc2)cc(OC)c1OC	0.78	/	/
Cc1cc(C=O)c2c(c1)C=CC1(Oc3ccccc3C(=O)N1C)O2 (centres undefined)	/	-37	-7
CCn1c2ccccc2c2nnc(SCC(=O)N3CC(C)OC(C)C3)nc21 (centres undefined)	-8.8*	12	-2
O=C(Cn1c(COc2ccccc2)nc2ccccc21)Nc1cc(Cl)cc(Cl)c1	/	/	-3
O=C(CNC(=O)c1cccc(OC(F)F)c1)OCc1cc(=O)n2cc(Br)ccc2n1	/	/	-1
COc1cccc(NC(=S)NNC(=O)C(C)n2nc(C)c([N+](=O)[O-])c2C)c1 (centres undefined)	-1.1	/	-2
Cc1ccc(C(=O)CC(=O)COc2ccc(Cl)cc2)cc1	/	/	0
Cc1ccc(-c2nnc(COc3cccc(-n4cnnn4)c3)o2)cc1	-11*	-15	-1
COc1ccc(CC(=O)Nc2ccc(-c3nnc(-c4ccccc4)o3)cc2)cc1OC	0.81	-17	0
CC1CCN(Cc2c(O)ccc3c(=O)c(-c4nc5ccccc5s4)c(N)oc23)CC1	/	/	-5
Nc1ccc(S(=O)(=O)c2ccc(Cl)cc2)cc1	-3.1*	25	-4
CSc1ccccc1-n1nnnc1SCC(=O)Nc1cc(C)ccc1C	0.17	12	-3
CCCCn1c(/N=C/c2cc(OC)ccc2O)nc2ccccc21	2.7*	-39	-5
COC(=O)c1sccc1NC(=O)c1ccc(OC)c(OC)c1	-0.8	4	-1
COc1ccc2c(c1)CCc1sc(NC(=O)c3ccco3)nc1-2	-0.74	-8	0
SMILES	hDAT+cocaine	MRP reversal	MRP1 act
O=C1CC(N(CCc2ccccc2)C(=S)Nc2cc(Cl)ccc2Cl)C(=O)N1c1c(Cl)cccc1Cl (centres undefined)	-1.7	/	-1
CC(NC(=O)c1cc2c(=O)n(C)c3ccccc3c2n1C)c1ccc2c(c1)OCCO2 (centres undefined)	0.31	-9	/
O=C(NC(=S)Nc1ccccc1N1CCOCC1)c1ccc(-c2cc(Cl)ccc2Cl)o1	/	/	15*
N#CCCNC(=O)Cn1c(COc2ccc(Cl)cc2)nc2ccccc21	/	/	5.6*
Cc1ccc(CCNC(=O)C2CC(c3ccccc3C(F)(F)F)=NO2)cc1 (centres undefined)	0.45	/	/
Cc1ccc(Nc2nc(CSc3nnnn3C)cs2)cc1	1.7	25	5.4*
O=C(Nc1ccccc1OC(F)F)c1ccc(Br)o1	-2.5*	-5	-3
Cc1ccc(C)c(OCCSc2nnc(-c3cccnc3)n2N)c1	/	/	-2
COc1ccc(C)cc1NS(=O)(=O)c1ccc(NS(=O)(=O)c2ccc(NC(C)=O)cc2)cc1	3.9*	1	-1
CC(C)CN1C(=O)NC(NS(=O)(=O)c2ccc(N)cc2)(C(F)(F)F)C1=O (centres undefined)	/	/	1
